SW480 rereplic: inducers of DNA re-replication in SW480 colon cancer cells. SW480 DNA re-replication, Hoechst DNA content imaging, 48 h. Potency, µM (top dose mostly 46.1 µM), inactives show at the top dose re-replication activation, hits mostly activators. 340,000 tested, 1.8% active. AID 624297; also: % of control where 0% means no effect; nearly all actives have a fitted effect of over 55% in size
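Readout is total intensity of Hoechst-stained nuclei, excited at 405 nm and collected at 500-530 nm. Compound treatment lasted 48 hr at 37 C in 5% CO2 before staining.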
PINK1 modulator: PINK1 expression modulation; PINK1 immunofluorescence, high-content cytometry, 24 h; Potency, µM (top dose mostly 76.6 µM), inactives show at the top dose activation (PINK1 increase), usual class: activators; 410,000 tested, 0.2% active; AID 624263; active = well fitted activation curve with a large enough effect; inconclusive = small, poorly fitted or top-dose-only effect; cell line not stated here; also: % of control where 0% means no effect; nearly all actives have a fitted effect of over 65% in size
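Fluorescence from anti-PINK1 antibody, together with nuclear and cell stains, was scanned on a laser-scanning cytometer. Before staining, stable-line cells were incubated 24 hours with compounds at 5 concentrations; primary antibody 12 h at 10 degrees C.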
MCF10A rerep: DNA re-replication induction in MCF 10a cells. MCF 10A DNA re-replication, Hoechst nuclear intensity, 48 h. Potency, µM (highest dose often 46.1 µM), for inactives: at the top dose activity, positive = re-replication, hits mostly activators. 350,000 tested, 2.9% active. AID 624296; also: % of control where 0% means no effect; nearly all actives have a fitted effect of over 50% in size
KB-3-1 tox: kills parental KB-3-1 adenocarcinoma cells. KB-3-1 viability, CellTiter-Glo ATP luminescence, 72 h. Potency, µM (series often up to 46.1 µM), most hits filed as cytotoxic. 400,000 tested, 1.4% active. AID 1347075; also: % is scaled to controls: 0 for no effect and ±100 for the full control effect; nearly all actives have a fitted effect of over 60% in size
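KB-3-1 cells, DMEM (no phenol red) + 10% FBS; compound by pin transfer, 72 h, 37 °C. Readout: CellTiter-Glo luminescence after 10 min. Data normalized, curve-fitted.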
12-LOX inh: blocks human arachidonate 12S-lipoxygenase. P18054. purified 12hLO, xylenol orange hydroperoxide absorbance. Potency, µM (highest dose often 108 µM), without a hit: at the top dose activity change, negative = inhibition, actives largely listed as inhibitors. 580,000 tested, 1.1% active; also: % is scaled to controls: 0 for no effect and ±100 for the full control effect
Target sequence (P18054 whole entry, looked up): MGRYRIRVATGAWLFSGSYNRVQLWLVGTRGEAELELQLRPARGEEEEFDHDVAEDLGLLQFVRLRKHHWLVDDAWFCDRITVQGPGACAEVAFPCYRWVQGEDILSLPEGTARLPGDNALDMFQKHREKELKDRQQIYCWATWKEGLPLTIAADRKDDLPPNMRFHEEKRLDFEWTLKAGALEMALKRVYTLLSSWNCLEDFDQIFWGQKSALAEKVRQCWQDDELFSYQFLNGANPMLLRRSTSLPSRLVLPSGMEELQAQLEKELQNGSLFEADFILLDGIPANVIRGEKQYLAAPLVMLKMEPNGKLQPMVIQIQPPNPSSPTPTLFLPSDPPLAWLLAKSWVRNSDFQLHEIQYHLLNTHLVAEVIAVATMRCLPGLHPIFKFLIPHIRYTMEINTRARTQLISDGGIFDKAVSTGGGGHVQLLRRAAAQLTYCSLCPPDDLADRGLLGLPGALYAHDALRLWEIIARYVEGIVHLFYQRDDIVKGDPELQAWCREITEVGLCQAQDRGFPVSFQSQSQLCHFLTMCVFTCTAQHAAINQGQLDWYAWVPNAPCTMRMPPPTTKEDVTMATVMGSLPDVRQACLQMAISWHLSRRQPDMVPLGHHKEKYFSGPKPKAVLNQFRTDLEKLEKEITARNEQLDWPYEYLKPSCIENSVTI
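Purified human 12hLO (150 nM final) in 25 mM Hepes, 0.01% Triton X-100, pH 7.0 was preincubated 15 min at room temperature with compound. Then 40 uM arachidonic acid was added, 30 min. Hydroperoxide was read by Fe-XO absorbance ratio 573/405 nm.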
KB-V1 MDR tox: KB-V1 MDR subline cytotoxicity; KB-V1 MDR cells viability, CellTiter-Glo, 72 h; Potency, µM (doses to about 46.1 µM), hits mostly cytotoxic; 400,000 tested, 3.4% active; AID 1347076; also: % is scaled to controls: 0 for no effect and ±100 for the full control effect; nearly all actives have a fitted effect of over 60% in size
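KB-V1, DMEM (no phenol red) + 10% FBS; cpd pin-transferred, titration series; 72 h, 37 degrees C; CellTiter-Glo, luminescence. Data normalized, curve-fit.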
The depositor's hits bear a star; ! = a repeat was not active; [ ] = another dose, or the depositor's remark. Compounds with a hit are over-represented: about 5.8% of the library has one in this group of screens. Unless noted, calls follow the shape of the dose curve; as a rule, active = well fitted curve in the direction sought with a large enough effect; inconclusive = small, poorly fitted or top-dose-only effect, or another doubt; inactive = no such curve, though single readings can be large; an effect the other way counts as inactive or inconclusive. Potency is read from the fitted curve at half-maximal effect.

O=c1[nH]c(=S)[nH]c(O)c1N=Nc1cccc(S(=O)(=O)N2CCOCC2)c1 was read as SW480 rereplic -1%, PINK1 modulator 0%, MCF10A rerep 0%, KB-3-1 tox inactive, 12-LOX inh 40µM* and KB-V1 MDR tox inactive.
CC(C)c1ccc(N2C(=O)NC(=O)/C(=C/C=C/c3ccco3)C2=O)cc1 was read as SW480 rereplic inconclusive, PINK1 modulator -2%, MCF10A rerep 6.5µM*, KB-3-1 tox 15µM*, 12-LOX inh 45µM* and KB-V1 MDR tox inconclusive.
`CCCCN=C[C@]12CCC(O)CC1(O)CCC1[C@@H]2CC[C@]2(C)[C@H](C3C=CC(=O)O3)CCC12O` (some centres not stated) gave SW480 rereplic 2.3µM*, PINK1 modulator -2%, MCF10A rerep inconclusive, KB-3-1 tox 0.23µM*, 12-LOX inh 12% and KB-V1 MDR tox 0.52µM*.
CN(C)C(=O)Oc1ccc(OCc2nc3ccccc3[nH]2)cc1 was read as SW480 rereplic 0%, PINK1 modulator 2%, MCF10A rerep 8%, KB-3-1 tox inconclusive, 12-LOX inh 11% and KB-V1 MDR tox 12µM*.
`CC1CCC(NC(=O)c2cn(C)c3ccccc23)CC1` (configuration not stated) gave 12-LOX inh 18%.
CCN(CC)C(=O)c1ccc(NC(=O)COC(=O)c2ccc3nc(C)c(C)nc3c2)cc1 was read as 12-LOX inh -36%.
Screening CCC(C)NC(=O)c1c(N)n(CCCOC)c2nc3ccccc3nc12 (configuration not stated) returned SW480 rereplic 7.3µM*, PINK1 modulator 1%, MCF10A rerep 4.1µM*, KB-3-1 tox inactive, 12-LOX inh -4% and KB-V1 MDR tox 8.2µM*.
Screening N#Cc1cccc(NC(=O)NC[C@H]2C[C@@H]3CCN2C[C@@H]3CN2CCN(c3ccccc3)CC2)c1 returned 12-LOX inh 5%.
Screening Cc1[nH]cnc1CN1C[C@H](c2ccc3c(c2)OCO3)[C@@H]2[C@H]1C1CCN2CC1 returned 12-LOX inh -16%.
For CC1=C(O)C(=O)C=C2C1=CC=C1C2(C)CCC2(C)C3CC(C)(C(=O)O)CCC3(C)CCC12C (configuration not stated) the results were SW480 rereplic inconclusive, PINK1 modulator -2%, MCF10A rerep inconclusive, KB-3-1 tox inconclusive, 12-LOX inh 4.5µM* and KB-V1 MDR tox inconclusive.
For Nc1ccc(N=Nc2ccc(-c3ccc(N=Nc4c(S(=O)(=O)O)cc5cc(S(=O)(=O)O)c(N=Nc6ccccc6)c(O)c5c4N)cc3)cc2)c(N)c1 the results were 12-LOX inh 13%.
For Cc1ccc(S(=O)(=O)NC[C@H]2C[C@@H]3CCN2C[C@@H]3CN(C)CCc2ccccn2)cc1 the results were 12-LOX inh 28%.
`Cc1ccccc1NC(=O)CCl` gave SW480 rereplic 14%, PINK1 modulator 14%, MCF10A rerep 2%, KB-3-1 tox 21µM*, 12-LOX inh 8% and KB-V1 MDR tox inactive.
`Nc1ccccc1C(=O)OCC(=O)N1CCc2ccccc21` gave SW480 rereplic 1%, PINK1 modulator 0%, MCF10A rerep 0%, KB-3-1 tox inactive, 12-LOX inh -22% and KB-V1 MDR tox inactive.
`O=[N+]([O-])c1ccc(C[n+]2c(-c3ccccc3)cc(-c3ccccc3)cc2-c2ccccc2)cc1` gave SW480 rereplic -1%, PINK1 modulator 1%, MCF10A rerep 24%, KB-3-1 tox inconclusive, 12-LOX inh -4% and KB-V1 MDR tox inactive.
CN1CCc2c(C#N)c(Cl)nc(Cl)c2C1 was read as SW480 rereplic 2.3µM*, PINK1 modulator 4%, MCF10A rerep inconclusive, KB-3-1 tox inactive, 12-LOX inh -15% and KB-V1 MDR tox inconclusive.
Screening O=C1CSC(c2ccc(F)cc2F)c2cn[nH]c2N1 (configuration not stated) returned 12-LOX inh 12%.
Screening COc1ccc(-c2cn(C[C@H]3CC4CCN3C[C@@H]4C(=O)NCc3ccc(F)cc3)nn2)cc1 (some centres not stated) returned 12-LOX inh -1%.
For CCOC(=O)[C@]12Cc3c(cc(OC)c(OC)c3OC)[C@H]1N(C(C)C)C(=O)c1cc(OC)ccc12 the results were PINK1 modulator -1%, KB-3-1 tox 4.1µM*, 12-LOX inh inconclusive and KB-V1 MDR tox 2.6µM*.
For Cc1ccc(OP(=O)(NCc2ccccc2)Oc2ccc(C)cc2)cc1 the results were SW480 rereplic inconclusive, PINK1 modulator 11%, MCF10A rerep inconclusive, KB-3-1 tox inconclusive, 12-LOX inh inconclusive and KB-V1 MDR tox 15µM*.
Screening CC12CCC(=O)C=C1CCC1C2CCC2(C)C(O)CCC12 (configuration not stated) returned SW480 rereplic 1%, PINK1 modulator 0%, MCF10A rerep 11%, KB-3-1 tox inconclusive, 12-LOX inh -8% and KB-V1 MDR tox 4.1µM*.
`Cc1[nH]c2ccc(C34CC5CC(CC(C5)C3)C4)cc2c1CCN` gave 12-LOX inh 32µM*.
Screening COC(=O)c1ccc(Cl)cc1NC(=O)N(Cc1ccc(C)o1)C1CCN(Cc2ccccc2)CC1 returned 12-LOX inh -24%.
Screening CCC(=O)[C@@H](C)[C@@H](O)[C@H](C)C[C@@H](C)C1OC(=O)C[C@@]2(O)CC=C(C)C(O2)C(C)=CCCC[C@H](O[C@H]2C[C@@H](OC(N)=O)[C@H](O)[C@@H](C)O2)C=C[C@H](C)C[C@H]1C (some centres not stated) returned PINK1 modulator 0%, KB-3-1 tox 0.65µM*, 12-LOX inh 13% and KB-V1 MDR tox inconclusive.
Cn1ncnc2c(=O)n(C)c(=O)nc1-2 was read as SW480 rereplic 0%, PINK1 modulator -4%, MCF10A rerep 18µM*, KB-3-1 tox 0.65µM*, 12-LOX inh inconclusive and KB-V1 MDR tox 0.73µM*.
For C[C@H]1C=CC(=O)O[C@H]1c1ccccc1 the results were SW480 rereplic -7%[9.22 µM], PINK1 modulator 4%, MCF10A rerep inconclusive, KB-3-1 tox 21µM*, 12-LOX inh 0% and KB-V1 MDR tox inconclusive.
Screening COc1ccc(NC(=O)Cn2c3ccccc3c3nc4n(c(=O)c32)CCS4)cc1 returned SW480 rereplic -1%, PINK1 modulator 6%, MCF10A rerep 21µM*, KB-3-1 tox inactive, 12-LOX inh 4% and KB-V1 MDR tox inactive.
Screening O=C1NC2(CCN(Cc3cccnc3)C2)Oc2ccccc21 (configuration not stated) returned 12-LOX inh 15%[176 µM].
`C#CCN(C)C[C@H]1CN2CC[C@H]1C[C@@H]2CNC(=O)c1ccc(C(F)(F)F)cc1` gave 12-LOX inh 35%[176 µM].

Screening results from PubChem.
